# Several values for one entry are separate records, joined by “and”; a condition that tells them apart may be missing. Equal entries are not always repeated. Compounds without any hit were thinned out: in the full panel of roughly 83,000, 20% have a hit.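 Growth was measured after 48 h exposure to one concentration of compound in 96-well plates. Values under 10 count as active.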 Activity calls are given as the source filed them.
# Test system: MDA-MB-468 breast
# Assay: NCI-60 one-dose screen, 48 h (100 = growth as untreated, 0 = no growth, -100 = all killed)
# Settings: 10 µM unless noted
row,SMILES,growth
1,O=C(NC(=S)NNC(=S)NNc1ccccc1)c1ccccc1,83.7% (inactive)
2,COc1ccc(C(=O)c2cc(OC)c(OC)c(OC)c2)cc1OC(=O)CCl,63.4% (inactive)
3,COc1cc(C2C3=C(COC3=O)Nc3cc4c(cc32)OCO4)cc2c1OCO2 (centres undefined),-10.3% (active)
4,COc1c(N2CC3CCCNC3C2)c(F)cc2c(=O)c(C(=O)N/N=C/c3ccc(F)cc3)cn(C3CC3)c12 (centres undefined),84.4% (inactive)
5,CC(C)(C)n1cc(-c2ccnc(NCCCNS(=O)(=O)c3ccc(Cl)cc3)c2)c(-c2cccc(F)c2)n1,48.4% (inactive)
6,Cc1nn(-c2ccc(Cl)cc2)c2nc3c(nc12)C(=O)c1ccccc1-3,49.2% (inactive)
7,C[C@H](Nc1ncnc2ccc(-c3cnc(Cl)c(NS(C)(=O)=O)c3)cc12)c1ccccc1,-62.4% (active)
8,O=C(Nc1ccc(Cl)c(Cl)c1)OCn1ncc2ccc([N+](=O)[O-])cc21,87% (inactive)
9,C#CCN1C(=O)/C(=c2\sc3n(c2=O)C2C(NN=3)N(CC)C(=O)N2CC)c2ccccc21 (centres undefined),-26.9% (active)
10,Cc1cnc(C(=O)NNc2nc3sc4c(c3c(=O)[nH]2)C(C)CCC4)cn1 (centres undefined),-10.4% (active)
11,Cc1cc(Nc2ncnc3ccc(NC4=NC(C)(C)CO4)cc23)ccc1Oc1ccn2ncnc2c1,-60.6% (active)
12,COc1ccc(-n2nc(C)c3c(Nc4ccc(NC(=O)Nc5c(Cl)cccc5Cl)cc4)ncnc32)cc1,27.9% (inactive)
13,O=C1C[C@@H](c2ccccc2)Oc2c(Cc3ccccc3O)c(O)c(Cc3cc(Cc4cc(Cc5ccccc5O)ccc4O)ccc3O)c(O)c21,101% (inactive)
14,N=C(N)SCc1cccc2c(CSC(=N)N)cccc12,108% (inactive)
15,COc1ccc2c(c1)c(-c1nc(-c3ccc4ccccc4c3)cs1)cn2C,10.4% (inactive)
16,N#Cc1c2ncccc2c2nnc3cc(Cl)c(Cl)cc3n12,21.7% (inactive)
17,COc1cc(/C=C/C(=O)/C=C(O)/C=C/c2ccc(OC(=O)C34CC5CC(CC(C5)C3)C4)c(OC)c2)ccc1OC(=O)C12CC3CC(CC(C3)C1)C2,108% (inactive)

row,SMILES,growth
1,O=C(Nc1ccc(I)cc1F)c1cc(Cl)ccc1O,-1.5% (active)
2,FC(F)(F)c1cc(-c2nnc3n2N=C(N2CCCC2)CS3)cc(C(F)(F)F)c1,66.3% (inactive)
3,CCn1cc(C(=O)O)c(=O)c2cc(F)c(N3CCN(CC(=O)Nc4ccc(C(C)=O)cc4)CC3)cc21,108% (inactive)
4,COc1ccc(-c2nnc(COc3ccc(NC(=O)Nc4cc(C(F)(F)F)cc(C(F)(F)F)c4)cc3F)o2)cc1,-9.21% (active)
5,CCOC(=O)c1c(NC(=O)c2ccc(C(C)(C)C)cc2)sc2cc(OCCN3CCCCC3)ccc12,85.8% (inactive)
6,N=C1S/C(=C/c2ccc(-c3ccc4c(c3)C(=O)NC4=O)o2)C(=O)N1c1ccc(Br)cc1,51.6% (inactive)
7,Clc1ccc(N2N=C(c3cccc(Nc4ccncc4)c3)CC2c2ccccc2)cc1 (centres undefined),74.1% (inactive)
8,Nc1ccccc1NC(=O)c1ccc(-n2nc(-c3ccccc3)c3ccccc32)cc1,94.5% (inactive)
9,Cc1nc2sc(C(=O)Nc3cccc4ccccc34)c(N)c2cc1C(C)O (centres undefined),25.3% (inactive)
10,O=S(=O)(O)c1ccc2cc(O)ccc2c1,101% (inactive)
11,Oc1c(Br)cc(Br)c2ccc(Cn3cc(-c4ccc(C(F)(F)F)cc4)nn3)nc12,30.8% (inactive)
12,Cn1c(N2NC(=O)C(N=Nc3ccc(S(N)(=O)=O)cc3)C2=O)nc(-c2ccco2)c(C#N)c1=O (centres undefined),-17.9% (active)
13,CCNCCNc1cc(C2CCCC2)c(C#N)c2nc3ccccc3n12,-25.5% (active)
14,Nc1c(C(=O)Nc2ccccc2C(F)(F)F)sc2nc3c(cc12)CCC3,104% (inactive)
15,Nc1c2ccccc2nc2ccccc12,-45.4% (active) and 2.95% (active) and 23% (inactive)
16,C#CC#CC#CC#CC#CC#CC#CC#CCC1OCC(COC(=O)O[C@@H](C(=O)O[C@H]2C[C@@]3(O)[C@@H](OC(=O)c4ccccc4)[C@@H]4[C@]5(OC(C)=O)CO[C@@H]5C[C@H](O)[C@@]4(C)C(=O)[C@H](OC(C)=O)C(=C2C)C3(C)C)[C@@H](NC(=O)c2ccccc2)c2ccccc2)O1 (some centres undefined),-22.4% (active)
17,CC(C)CC(NC(=O)C(CCCN=C(N)N)NC(=O)OCc1ccccc1)C(=O)NC(CNC(=O)/C=C/c1ccccc1)C(C)C (centres undefined),94.4% (inactive)

# — PubChem BioAssay (NCI)
